Test results as given in the supplement of paper PMC9492666.
Counter-ions that a name gives are not always drawn.

How the values were obtained:
HCC1937 = assay: relative cell viability, compound + RSL3, vs DMSO (fraction of DMSO control); higher = less growth inhibition; details: 72 h
MDA-MB-231 = assay: as above; details: 72 h
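Further: breast cancer cell viability read out with the CCK-8 kit after co-treatment of each compound with the ferroptosis inducer RSL3.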

SMILES	relative cell viability (HCC1937)	relative cell viability (MDA-MB-231)
CN(C)C(=N)NC(=N)N [Metformin hydrochloride] + COC(=O)c1ccc([C@H]2c3[nH]c4ccccc4c3C[C@H](C(=O)OC)N2C(=O)CCl)cc1 [RSL3]	0.855	0.605
CC(C)(C)c1ccc(-c2nc3ccccc3[nH]2)cc1 + COC(=O)c1ccc([C@H]2c3[nH]c4ccccc4c3C[C@H](C(=O)OC)N2C(=O)CCl)cc1 [RSL3]	0.529	0.399
O=C(O)C(O)Cc1ccc(O)c(O)c1 (stereo not given) [Sodium Danshensu] + COC(=O)c1ccc([C@H]2c3[nH]c4ccccc4c3C[C@H](C(=O)OC)N2C(=O)CCl)cc1 [RSL3]	0.631	0.545
CC(C)(Oc1ccc(Cl)cc1)C(=O)O [Clofibric acid] + COC(=O)c1ccc([C@H]2c3[nH]c4ccccc4c3C[C@H](C(=O)OC)N2C(=O)CCl)cc1 [RSL3]	0.956	0.603
Oc1ccc(/C=C/c2cc(O)cc(O)c2)cc1 [Resveratrol] + COC(=O)c1ccc([C@H]2c3[nH]c4ccccc4c3C[C@H](C(=O)OC)N2C(=O)CCl)cc1 [RSL3]	0.63	0.508
CCOC(=O)C(C)(C)Oc1ccc(Cl)cc1 [Clofibrate] + COC(=O)c1ccc([C@H]2c3[nH]c4ccccc4c3C[C@H](C(=O)OC)N2C(=O)CCl)cc1 [RSL3]	0.728	0.619
c1cc(-c2cnn3cc(-c4ccc(OCCN5CCCCC5)cc4)cnc23)ccn1 [Dorsomorphin] + COC(=O)c1ccc([C@H]2c3[nH]c4ccccc4c3C[C@H](C(=O)OC)N2C(=O)CCl)cc1 [RSL3]	0.123	0.31
O=C(c1c2ccccc2cc2ccccc12)N1CCC(N2CCC[C@@H](C(=O)N3CCOCC3)C2)CC1 + COC(=O)c1ccc([C@H]2c3[nH]c4ccccc4c3C[C@H](C(=O)OC)N2C(=O)CCl)cc1 [RSL3]	0.352	0.366
CC(C)[C@H](N=C(NS(=O)(=O)c1ccc(Cl)cc1)N1C[C@H](c2ccccc2)C(c2ccc(Cl)cc2)=N1)C(N)=O + COC(=O)c1ccc([C@H]2c3[nH]c4ccccc4c3C[C@H](C(=O)OC)N2C(=O)CCl)cc1 [RSL3]	0.551	0.45
O=C(O)c1c[nH]c2cc(Cl)c(-c3ccc(C4(O)CCC4)cc3)cc12 + COC(=O)c1ccc([C@H]2c3[nH]c4ccccc4c3C[C@H](C(=O)OC)N2C(=O)CCl)cc1 [RSL3]	0.572	0.572
CN(CCOc1ccc(CC2SC(=O)NC2=O)cc1)c1ccccn1 (stereo not given) [Rosiglitazone maleate] + COC(=O)c1ccc([C@H]2c3[nH]c4ccccc4c3C[C@H](C(=O)OC)N2C(=O)CCl)cc1 [RSL3]	0.758	0.516
O=C(NCCS(=O)(=O)c1ccc(C(F)(F)F)cn1)c1ccc(Cl)cc1 + COC(=O)c1ccc([C@H]2c3[nH]c4ccccc4c3C[C@H](C(=O)OC)N2C(=O)CCl)cc1 [RSL3]	0.362	0.525
CC(C)=CCC(O)C1=CC(=O)c2c(O)ccc(O)c2C1=O (single isomer, unassigned; (+)) [(+)-Shikonin] + COC(=O)c1ccc([C@H]2c3[nH]c4ccccc4c3C[C@H](C(=O)OC)N2C(=O)CCl)cc1 [RSL3]	0.0766	0.132
Cc1nc2ccc(C(=O)N3CCC4(CC3)CC(=O)c3c(cnn3C(C)C)C4)cc2[nH]1 + COC(=O)c1ccc([C@H]2c3[nH]c4ccccc4c3C[C@H](C(=O)OC)N2C(=O)CCl)cc1 [RSL3]	0.402	0.591
CC[C@H](C)C(=O)O[C@H]1C[C@@H](C)C=C2C=C[C@H](C)[C@H](CC[C@@H]3C[C@@H](O)CC(=O)O3)[C@H]21 [Lovastatin] + COC(=O)c1ccc([C@H]2c3[nH]c4ccccc4c3C[C@H](C(=O)OC)N2C(=O)CCl)cc1 [RSL3]	0.867	0.491
Nc1ccc(C(=O)O)c(O)c1 [Aminopar] + COC(=O)c1ccc([C@H]2c3[nH]c4ccccc4c3C[C@H](C(=O)OC)N2C(=O)CCl)cc1 [RSL3]	0.822	0.662
C=C1C[C@]2(O)O[C@@]3(CC2=C(C)C)[C@@H](C)CC[C@@H]13 [Isocurcumenol] + COC(=O)c1ccc([C@H]2c3[nH]c4ccccc4c3C[C@H](C(=O)OC)N2C(=O)CCl)cc1 [RSL3]	0.612	0.568
CCCCCCS(=O)(=O)NC(=O)c1ccc(CSCc2ccc(-c3ccccc3)cc2)cc1 + COC(=O)c1ccc([C@H]2c3[nH]c4ccccc4c3C[C@H](C(=O)OC)N2C(=O)CCl)cc1 [RSL3]	0.403	0.676
CN1CC(O)C2=C/C(=N/NC(N)=O)C(=O)C=C21 (stereo not given) [Carbazochrome] + COC(=O)c1ccc([C@H]2c3[nH]c4ccccc4c3C[C@H](C(=O)OC)N2C(=O)CCl)cc1 [RSL3]	0.451	0.551
OC[C@H]1O[C@@H](Oc2cc(O)cc(/C=C/c3ccc(O)cc3)c2)[C@H](O)[C@@H](O)[C@@H]1O [Polydatin] + COC(=O)c1ccc([C@H]2c3[nH]c4ccccc4c3C[C@H](C(=O)OC)N2C(=O)CCl)cc1 [RSL3]	0.749	0.608
CCCc1c(OCCCOc2ccc(OCC(=O)O)cc2)ccc(C(C)=O)c1O + COC(=O)c1ccc([C@H]2c3[nH]c4ccccc4c3C[C@H](C(=O)OC)N2C(=O)CCl)cc1 [RSL3]	0.556	0.757
NC(=O)c1cccc(-c2cccc(OC(=O)NC3CCCCC3)c2)c1 + COC(=O)c1ccc([C@H]2c3[nH]c4ccccc4c3C[C@H](C(=O)OC)N2C(=O)CCl)cc1 [RSL3]	0.407	0.707
Cc1cc([N+](=O)[O-])ccc1NS(=O)(=O)c1cc(Cl)ccc1Cl + COC(=O)c1ccc([C@H]2c3[nH]c4ccccc4c3C[C@H](C(=O)OC)N2C(=O)CCl)cc1 [RSL3]	0.264	0.515
O=C(O)Cn1nnc(-c2cc(N3CCC(Oc4cc(F)ccc4Br)CC3)no2)n1 + COC(=O)c1ccc([C@H]2c3[nH]c4ccccc4c3C[C@H](C(=O)OC)N2C(=O)CCl)cc1 [RSL3]	0.428	0.632
O=S(=O)(Nc1ccc(C(O)(C(F)(F)F)C(F)(F)F)cc1)c1cccs1 + COC(=O)c1ccc([C@H]2c3[nH]c4ccccc4c3C[C@H](C(=O)OC)N2C(=O)CCl)cc1 [RSL3]	0.617	0.63
O=C(ON1C(=O)CCC1=O)N1CCN(C(c2ccc(Cl)cc2)c2ccc(Cl)cc2)CC1 [Cravatt Reagent] + COC(=O)c1ccc([C@H]2c3[nH]c4ccccc4c3C[C@H](C(=O)OC)N2C(=O)CCl)cc1 [RSL3]	0.55	0.716
O=C(/C=C/c1ccc(/C=C/C(=O)Nc2ccc(C3=NCCN3)cc2)cc1)Nc1ccc(C2=NCCN2)cc1 + COC(=O)c1ccc([C@H]2c3[nH]c4ccccc4c3C[C@H](C(=O)OC)N2C(=O)CCl)cc1 [RSL3]	0.296	0.378
CCOc1cc(CC(=O)N[C@@H](CC(C)C)c2ccccc2N2CCCCC2)ccc1C(=O)O [Repaglinide] + COC(=O)c1ccc([C@H]2c3[nH]c4ccccc4c3C[C@H](C(=O)OC)N2C(=O)CCl)cc1 [RSL3]	0.598	0.656
CCC(=O)Nc1cccc(Oc2nc(Nc3ccc(N4CCN(C)CC4)cc3OC)ncc2Cl)c1 + COC(=O)c1ccc([C@H]2c3[nH]c4ccccc4c3C[C@H](C(=O)OC)N2C(=O)CCl)cc1 [RSL3]	0.121	0.3
O=c1ccc2cc(O)c(O)cc2o1 [Esculetin] + COC(=O)c1ccc([C@H]2c3[nH]c4ccccc4c3C[C@H](C(=O)OC)N2C(=O)CCl)cc1 [RSL3]	0.301	0.497
